In experiment [1] the target is rat Opioid Receptor, Non-selective Binding, Oprm1 (gene 25601) (UniProt P33535). Nature of the experiment: NVS_GPCR_rOpiate_NonSelective: NovaScreen (NVS) G Protein-Coupled Receptor Assay for rat Opioid Receptor, Non-selective Binding (AID 2283318). Summed up:
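Rat forebrain membranes, cell-free radioligand binding with filter-based scintillation counting, read 1.5 h after dosing. Primary screen in duplicate at 25 uM; actives retested in concentration series. Loss of signal versus DMSO baseline scored.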

Experiment [2] addresses rat Somatostatin Receptor (SST), Sstr1 (gene 25033) (UniProt P28646). Put plainly: NVS_GPCR_rSST: NovaScreen (NVS) G Protein-Coupled Receptor Assay for rat Somatostatin Receptor (SST) (AID 2283314). The method in brief: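 Rat forebrain membranes; radioligand displacement read by filter-based scintillation counting 1 h after dosing. Primary screen in duplicate at 25 uM. Actives (e.g., 30% inhibition) were rerun as concentration-response to 50 uM max and fitted against DMSO.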

Experiment [3] has as its target rat Opioid Receptor, Non-selective Sodium (Na+) Binding, Oprm1 (gene 25601) (UniProt P33535). Put plainly: NVS_GPCR_rOpiate_NonSelectiveNa: NovaScreen (NVS) G Protein-Coupled Receptor Assay for rat Opioid Receptor, Non-selective Sodium (Na+) Binding (AID 2283311). Summed up:
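Rat forebrain membranes, radioligand displacement with filter scintillation counting, 1.5 h incubation. Screened in duplicate at 25 µM; hits then run in concentration-response up to 50 µM; loss of binding fitted versus DMSO.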

Experiment [4] addresses rat Vasopressin 1 Receptor (V1), Avpr1a (gene 25107) (UniProt P30560). Nature of the experiment: NVS_GPCR_rV1: NovaScreen (NVS) G Protein-Coupled Receptor Assay for rat Vasopressin 1 Receptor (V1) (AID 2283316). The method in brief:
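Radioligand binding on rat liver membranes, 1.5 h incubation, filter-based scintillation counting. Single 25 uM screen in duplicate; chemicals meeting threshold (e.g. 30% inhibition) run in concentration-response up to 50 uM.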

For experiment [5], the target named is rat Neurokinin-1 Receptor (NK1), Tacr1 (gene 24807) (UniProt P14600). Put plainly: NVS_GPCR_rNK1: NovaScreen (NVS) G Protein-Coupled Receptor Assay for rat Neurokinin-1 Receptor (NK1) (AID 2283309). Summed up:
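Rat submaxillary gland membranes; radioligand displacement read by filter-based scintillation counting after 1 h. Primary screen in duplicate at 25 uM; actives retested in concentration series; loss of binding fitted versus DMSO.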

Experiment [6] has as its target rat Neurokinin-3 Receptor (NK3), Tacr3 (gene 24808) (UniProt P16177). Nature of the experiment: NVS_GPCR_rNK3: NovaScreen (NVS) G Protein-Coupled Receptor Assay for rat Neurokinin-3 Receptor (NK3) (AID 2283310). Summed up:
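Rat cortical membranes; radioligand binding with filtration and scintillation counting, 2 h after dosing. Primary screen in duplicate at 25 uM, then concentration-response up to 50 uM; loss of binding signal relative to DMSO.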

For experiment [7], the target named is rat Glutamate Metabotropic Receptor 5 (MGluR5), Grm5 (gene 24418) (UniProt P31424). Nature of the experiment: NVS_GPCR_rmMGluR5: NovaScreen (NVS) G Protein-Coupled Receptor Assay for rat Glutamate Metabotropic Receptor 5 (MGluR5) (AID 2283307). Here is the method:
(§1) NVS_GPCR_rmMGluR5 is a biochemical, single-readout assay that uses extracted gene-proteins from Rat whole brain in a tissue-based cell-free assay. Measurements were taken 1.5 hours after chemical dosing in a 48-well plate.NVS_GPCR_rmMGluR5 is one of one assay component(s) measured or calculated from the NVS_GPCR_rmMGluR5 assay. It is designed to make measurements of radioligand binding, a form of binding reporter, as detected with scintillation counting signals by Filter-based radiodetection technology.Data from the assay component NVS_GPCR_rmMGluR5 was analyzed into 1 assay endpoint. This assay endpoint, NVS_GPCR_rmMGluR5, was analyzed in the positive analysis fitting direction relative to DMSO as the negative control and baseline of activity. Using a type of binding reporter, loss-of-signal activity can be used to understand changes in the binding as they relate to the gene Grm5. Furthermore, this assay endpoint can be referred to as a primary readout, because the performed assay has only produced 1 assay endpoint. To generalize the intended target to other relatable targets, this assay endpoint is annotated to the gpcr intended target family, where the subfamily is metabotropic glutamate receptor. […]

For experiment [8], the target named is Metabotropic glutamate receptor 1 (Rattus norvegicus) (UniProt P23385). Nature of the experiment: NVS_GPCR_rmMGluR1: NovaScreen (NVS) G Protein-Coupled Receptor Assay for rat Glutamate Metabotropic Receptor 1 (MGluR1) (AID 2283305). Here is the method:
as §1, with “NVS_GPCR_rmMGluR1” for “NVS_GPCR_rmMGluR5”, “cerebellum” for “whole brain”, “1 hour” for “1.5 hours”, “96-well plate.NVS_GPCR_rmMGluR1” for “48-well plate.NVS_GPCR_rmMGluR5”, “NVS_GPCR_rmMGluR1,” for “NVS_GPCR_rmMGluR5,”, “Grm1.” for “Grm5.”

The target in another experiment is Adra2b (gene 24174) (UniProt P19328). Put plainly: NVS_GPCR_rmAdra2B: NovaScreen (NVS) G Protein-Coupled Receptor Assay for hybird cells Adrenergic, Alpha 2B Receptor (Adra2B) (AID 2283306). Summed up: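 Radioligand filter-binding assay on membrane proteins from neuroglioma/blastoma hybrid cells (rodent), 1 h after dosing; scintillation counting, loss of signal vs DMSO. Primary screen in duplicate at 25 uM, actives then run in concentration series.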
Adra2b (gene 24174), sequence (P19328 whole entry, looked up): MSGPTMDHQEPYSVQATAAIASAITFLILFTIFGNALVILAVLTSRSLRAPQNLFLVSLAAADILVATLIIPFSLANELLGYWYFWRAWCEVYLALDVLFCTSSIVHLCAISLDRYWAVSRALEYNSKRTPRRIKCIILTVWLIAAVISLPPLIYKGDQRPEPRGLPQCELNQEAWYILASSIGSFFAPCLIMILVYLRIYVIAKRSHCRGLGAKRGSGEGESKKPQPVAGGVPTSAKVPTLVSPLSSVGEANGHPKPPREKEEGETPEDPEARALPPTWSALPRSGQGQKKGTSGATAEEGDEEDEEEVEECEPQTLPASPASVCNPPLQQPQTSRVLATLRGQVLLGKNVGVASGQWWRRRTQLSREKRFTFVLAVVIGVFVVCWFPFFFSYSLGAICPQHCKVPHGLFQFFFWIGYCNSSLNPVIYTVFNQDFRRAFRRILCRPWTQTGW

For experiment [9], the target named is rat Neonicotinoid receptor (NNR), Chrna7 (gene 25302) (UniProt Q05941). Put plainly: NVS_LGIC_rNNR_BungSens: NovaScreen (NVS) Ligand-Gated Ion Channel Assay for rat Neonicotinoid receptor (NNR) (AID 2283315). Summed up: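 Radioligand displacement binding on rat cortical membranes, 2.5 h incubation, filtration and scintillation counting. Loss of specific binding fitted relative to DMSO.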
rat Neonicotinoid receptor (NNR), Chrna7 (gene 25302), sequence (Q05941 whole entry, looked up): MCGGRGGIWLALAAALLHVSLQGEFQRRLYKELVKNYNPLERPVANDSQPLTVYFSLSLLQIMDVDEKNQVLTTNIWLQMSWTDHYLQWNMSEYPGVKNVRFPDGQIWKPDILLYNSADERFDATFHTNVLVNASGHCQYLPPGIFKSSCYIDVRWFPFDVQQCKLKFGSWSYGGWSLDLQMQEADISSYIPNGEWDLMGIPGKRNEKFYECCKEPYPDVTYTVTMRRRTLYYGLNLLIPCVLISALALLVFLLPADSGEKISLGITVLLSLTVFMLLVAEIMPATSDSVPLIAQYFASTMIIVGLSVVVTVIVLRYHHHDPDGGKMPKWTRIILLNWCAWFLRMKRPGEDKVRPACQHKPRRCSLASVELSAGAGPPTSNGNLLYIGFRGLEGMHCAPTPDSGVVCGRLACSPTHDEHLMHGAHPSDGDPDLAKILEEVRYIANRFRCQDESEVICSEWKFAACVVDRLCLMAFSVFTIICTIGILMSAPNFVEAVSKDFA

Inconclusive results are not listed. Active and inactive are the calls of the source. How the source made its calls: active means hit-call score of the fitted dose curve at least 0.9, where 1 is the maximum; inconclusive means response in the unintended direction; inactive means score below 0.9.

rat Opioid Receptor, Non-selective Sodium (Na+) Binding, Oprm1 (gene 25601), sequence (P33535 whole entry, looked up): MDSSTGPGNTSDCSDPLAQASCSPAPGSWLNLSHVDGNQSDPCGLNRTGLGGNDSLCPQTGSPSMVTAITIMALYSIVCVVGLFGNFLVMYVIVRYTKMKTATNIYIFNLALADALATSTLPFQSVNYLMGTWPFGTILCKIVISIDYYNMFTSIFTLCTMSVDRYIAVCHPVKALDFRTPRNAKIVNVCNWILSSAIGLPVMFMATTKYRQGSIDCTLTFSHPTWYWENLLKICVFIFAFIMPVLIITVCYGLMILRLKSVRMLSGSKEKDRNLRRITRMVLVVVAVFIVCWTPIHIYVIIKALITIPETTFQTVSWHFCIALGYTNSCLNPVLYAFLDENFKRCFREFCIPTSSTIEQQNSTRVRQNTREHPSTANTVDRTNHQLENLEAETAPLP
rat Opioid Receptor, Non-selective Binding, Oprm1 (gene 25601), sequence (P33535 whole entry, looked up): as above
rat Neurokinin-3 Receptor (NK3), Tacr3 (gene 24808), sequence (P16177 whole entry, looked up): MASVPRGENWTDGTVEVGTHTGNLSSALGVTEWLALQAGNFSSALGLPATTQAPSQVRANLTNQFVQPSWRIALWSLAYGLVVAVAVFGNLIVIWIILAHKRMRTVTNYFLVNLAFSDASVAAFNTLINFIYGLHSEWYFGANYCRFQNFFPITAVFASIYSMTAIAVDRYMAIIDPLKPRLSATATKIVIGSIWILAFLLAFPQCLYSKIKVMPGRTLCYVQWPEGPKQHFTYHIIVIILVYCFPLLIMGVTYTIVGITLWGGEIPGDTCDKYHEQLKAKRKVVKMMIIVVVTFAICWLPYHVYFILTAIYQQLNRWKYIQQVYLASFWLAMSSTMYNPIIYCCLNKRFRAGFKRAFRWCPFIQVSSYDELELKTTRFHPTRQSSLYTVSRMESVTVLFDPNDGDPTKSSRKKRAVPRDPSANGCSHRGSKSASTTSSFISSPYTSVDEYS
rat Somatostatin Receptor (SST), Sstr1 (gene 25033), sequence (P28646 whole entry, looked up): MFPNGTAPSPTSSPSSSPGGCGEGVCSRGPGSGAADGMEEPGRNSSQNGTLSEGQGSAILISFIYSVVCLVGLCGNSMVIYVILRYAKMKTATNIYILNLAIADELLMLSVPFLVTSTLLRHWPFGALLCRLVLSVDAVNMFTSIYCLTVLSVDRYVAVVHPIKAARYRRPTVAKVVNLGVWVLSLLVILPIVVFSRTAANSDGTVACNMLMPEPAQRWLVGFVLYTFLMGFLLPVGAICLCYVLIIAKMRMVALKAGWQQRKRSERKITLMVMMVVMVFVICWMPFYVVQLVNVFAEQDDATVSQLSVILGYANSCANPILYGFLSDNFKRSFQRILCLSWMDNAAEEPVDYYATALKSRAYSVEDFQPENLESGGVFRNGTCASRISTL
rat Neurokinin-1 Receptor (NK1), Tacr1 (gene 24807), sequence (P14600 whole entry, looked up): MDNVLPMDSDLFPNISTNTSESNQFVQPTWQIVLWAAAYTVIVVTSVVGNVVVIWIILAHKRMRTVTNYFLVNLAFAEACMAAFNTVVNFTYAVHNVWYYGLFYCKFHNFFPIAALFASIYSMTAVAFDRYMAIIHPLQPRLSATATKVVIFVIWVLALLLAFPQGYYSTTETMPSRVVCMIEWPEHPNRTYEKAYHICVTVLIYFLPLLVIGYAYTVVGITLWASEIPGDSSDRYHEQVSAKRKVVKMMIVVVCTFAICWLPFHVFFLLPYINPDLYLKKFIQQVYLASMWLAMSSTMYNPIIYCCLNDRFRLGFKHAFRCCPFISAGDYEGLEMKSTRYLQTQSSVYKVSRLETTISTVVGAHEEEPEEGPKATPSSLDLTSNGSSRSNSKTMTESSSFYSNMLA
rat Vasopressin 1 Receptor (V1), Avpr1a (gene 25107), sequence (P30560 whole entry, looked up): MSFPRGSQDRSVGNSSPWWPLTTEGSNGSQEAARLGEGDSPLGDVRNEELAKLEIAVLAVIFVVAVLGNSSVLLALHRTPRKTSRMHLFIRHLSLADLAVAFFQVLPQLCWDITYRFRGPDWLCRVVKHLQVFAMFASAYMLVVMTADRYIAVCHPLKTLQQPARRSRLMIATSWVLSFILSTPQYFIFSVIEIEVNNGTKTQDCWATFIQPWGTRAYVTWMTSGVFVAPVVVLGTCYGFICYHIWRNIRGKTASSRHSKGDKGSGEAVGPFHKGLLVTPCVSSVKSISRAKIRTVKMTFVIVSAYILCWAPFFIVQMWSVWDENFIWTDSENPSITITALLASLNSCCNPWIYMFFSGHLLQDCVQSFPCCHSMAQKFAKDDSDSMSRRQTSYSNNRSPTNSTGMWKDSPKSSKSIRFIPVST
Metabotropic glutamate receptor 1 (Rattus norvegicus), sequence (P23385 whole entry, looked up): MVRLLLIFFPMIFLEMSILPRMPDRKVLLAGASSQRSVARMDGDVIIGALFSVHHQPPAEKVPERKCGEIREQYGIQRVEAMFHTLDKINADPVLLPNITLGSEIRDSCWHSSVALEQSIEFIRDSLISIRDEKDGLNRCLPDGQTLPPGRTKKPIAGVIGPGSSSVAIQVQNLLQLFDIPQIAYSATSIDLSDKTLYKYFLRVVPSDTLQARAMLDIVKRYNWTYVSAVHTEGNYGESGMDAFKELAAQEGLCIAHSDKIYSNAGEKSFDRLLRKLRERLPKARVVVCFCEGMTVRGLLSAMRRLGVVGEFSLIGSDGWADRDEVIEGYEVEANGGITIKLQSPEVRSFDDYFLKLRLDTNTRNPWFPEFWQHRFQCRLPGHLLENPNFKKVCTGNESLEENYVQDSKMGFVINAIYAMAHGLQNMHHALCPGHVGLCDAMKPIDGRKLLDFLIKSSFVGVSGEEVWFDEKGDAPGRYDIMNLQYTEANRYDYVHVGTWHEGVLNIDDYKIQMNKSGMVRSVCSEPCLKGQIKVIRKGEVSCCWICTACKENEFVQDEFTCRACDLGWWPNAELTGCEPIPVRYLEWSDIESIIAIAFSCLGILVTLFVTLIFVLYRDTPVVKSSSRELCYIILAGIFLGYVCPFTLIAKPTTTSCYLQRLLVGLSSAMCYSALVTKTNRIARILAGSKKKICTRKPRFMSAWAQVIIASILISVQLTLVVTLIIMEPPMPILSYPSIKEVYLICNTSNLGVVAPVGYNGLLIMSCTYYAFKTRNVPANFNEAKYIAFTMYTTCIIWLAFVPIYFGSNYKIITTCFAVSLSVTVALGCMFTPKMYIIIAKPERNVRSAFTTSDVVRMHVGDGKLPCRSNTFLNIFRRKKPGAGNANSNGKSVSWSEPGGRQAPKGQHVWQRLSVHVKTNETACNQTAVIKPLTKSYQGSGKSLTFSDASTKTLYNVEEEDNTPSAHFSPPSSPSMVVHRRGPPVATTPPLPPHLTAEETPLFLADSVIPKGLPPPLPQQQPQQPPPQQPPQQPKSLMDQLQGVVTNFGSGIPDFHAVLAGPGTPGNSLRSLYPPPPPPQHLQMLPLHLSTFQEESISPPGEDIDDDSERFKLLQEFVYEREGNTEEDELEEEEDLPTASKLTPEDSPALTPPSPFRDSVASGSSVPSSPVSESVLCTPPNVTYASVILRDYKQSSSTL

In the case of `Cc1ncc([C@@H](CCCCCCc2ccc3c(n2)NCCC3)CC(=O)O)cn1`, in experiment [1], the AC50 was 25 µM (active).

In the case of `CCCCCCCC1CCC(=O)O1` (stereo unspecified), the call in [2] was inactive.

With `CCN(CC)C(=S)SSC(=S)N(CC)CC`, the outcome in experiment [3] was inactive. The AC50 in experiment [4] was 15.6 µM (active).

Take `CCn1nc(C)c2c1C(=O)NCC(c1ccc(O)cc1)=N2`: the call in [5], in experiment [6] and in experiment [1] was inactive.

For the molecule `CC[C@H](C)C(=O)O[C@H]1C[C@H](O)C=C2C=C[C@H](C)[C@H](CC[C@@H](O)C[C@@H](O)CC(=O)O)[C@H]21`, the molecule was classed as inactive in experiment [7].

`CCCCCCCCCC`: the result (in experiment [8]; with Adra2b (gene 24174); in [6]; in [9]) was inactive. Moreover, the figures for the AC50 in experiment [2] and in experiment [4] were 2.19 µM (active) and 25 µM (active), respectively.

With `COc1cc(C(C)C)c2c(c1)S(=O)(=O)N(COc1cc(=O)n3cccc(OCCN4CCCCC4)c3n1)C2=O`, the results for the AC50 (with Adra2b (gene 24174); in experiment [3]) were 2.98 µM (active) and 8.62 µM (active), respectively. In addition, in experiment [9], the molecule was classed as inactive.

In the case of `CCCOc1ccc(S(=O)(=O)N2CCN(CC)CC2)cc1-c1nc2c(CC)n(Cc3ccccn3)nc2c(=O)[nH]1`, the AC50 in experiment [5] was 12.6 µM (active).

In the case of `Cc1nccn1-c1ccc(Sc2cccc(C3(C(N)=O)CCOCC3)c2)cc1`, the AC50 with Adra2b (gene 24174) is 8.46 µM (active); in [5], 25 µM (active). The call in [3] and in experiment [1] was inactive.

`OC(Cn1cncn1)(Cn1cncn1)c1ccc(F)cc1F`: the molecule was classed as inactive in experiment [3].

On to `C=CCc1cc(S(=O)(=O)c2ccc(O)c(CC=C)c2)ccc1O`, for which the AC50 is 16.1 µM (active) in [3] and 13.1 µM (active) in [1].

With `CCCCN1C(=O)[C@@H]([C@H](O)C2CCCCC2)NC(=O)C12CCN(Cc1ccc(Oc3ccc(C(=O)O)cc3)cc1)CC2`, in [8], the AC50 was 9.81 µM (active). Besides, the result in experiment [6] was inactive.

With `c1ccc(C(O[C@@H]2CCCN(CCc3ccc4c(c3)OCO4)C2)c2ccccc2)cc1`, the AC50 with Adra2b (gene 24174) was 7.75 µM (active); in experiment [3], 6.18 µM (active); in experiment [2] it was 14.6 µM (active); in experiment [1], 2.71 µM (active). In addition, the outcome in experiment [9] was inactive.

For `CCCCCCCCN(C)C`, the outcome in the experiment with Adra2b (gene 24174) was inactive.

Take `CCCCCCCC/C=C\CCCCCCCC(=O)OC[C@@H](O)[C@H]1OC[C@H](O)[C@H]1O`: in the experiment with Adra2b (gene 24174), the outcome was inactive.

Take `OCC(CO)(CO)CO`: the result in experiment [6] was inactive.

As to `O=C(O)c1ccc2c(c1)nc(C(=O)NC1CCN(C3CC3)CC1)n2Cc1cc(-c2ccc(Cl)s2)on1`, the AC50 with Adra2b (gene 24174) is 0.395 µM (active).

For the origin of these results see PubChem BioAssay (EPA / NIEHS).
